FBW7 activator: FBW7 E3 ligase activators, primary screen, biochemical, AlphaScreen, human; F-box/WD repeat-containing protein 7 (Homo sapiens), Q969H0; 650,000 compounds, 0.13% hits; AlphaScreen FBW7–phospho-cyclin E peptide binding, activator screen; normalized activity (activation), % at 26.1 µM; in the data active = normalized activity above about 1.9%;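 note: purified mutant Fbw7 with reduced substrate affinity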
GPR151 ag: activators of human GPR151, primary screen, cell-based, PathHunter beta-arrestin, luminescence; PathHunter beta-arrestin GPR151 cells; AID 1508602, 2020; activation, % at 11.2 µM; 650,000 compounds, 1% hits; in the data active = activation above about 4.9%;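 note: 0% = median of compound wells and 100% = cells with positive control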
MITF primary: MITF inhibitors, primary screen, biochemical, AlphaScreen, human; Microphthalmia-associated transcription factor (Homo sapiens), O75030; 650,000 compounds, 0.91% hits; AID 1259374, 2018; AlphaScreen MITF homodimerization, bead proximity signal; inhibition, % at 2.6 µM; in the data active = inhibition above about 50%;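 note: 0% = vehicle wells with protein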
Target sequence (O75030 whole entry, looked up): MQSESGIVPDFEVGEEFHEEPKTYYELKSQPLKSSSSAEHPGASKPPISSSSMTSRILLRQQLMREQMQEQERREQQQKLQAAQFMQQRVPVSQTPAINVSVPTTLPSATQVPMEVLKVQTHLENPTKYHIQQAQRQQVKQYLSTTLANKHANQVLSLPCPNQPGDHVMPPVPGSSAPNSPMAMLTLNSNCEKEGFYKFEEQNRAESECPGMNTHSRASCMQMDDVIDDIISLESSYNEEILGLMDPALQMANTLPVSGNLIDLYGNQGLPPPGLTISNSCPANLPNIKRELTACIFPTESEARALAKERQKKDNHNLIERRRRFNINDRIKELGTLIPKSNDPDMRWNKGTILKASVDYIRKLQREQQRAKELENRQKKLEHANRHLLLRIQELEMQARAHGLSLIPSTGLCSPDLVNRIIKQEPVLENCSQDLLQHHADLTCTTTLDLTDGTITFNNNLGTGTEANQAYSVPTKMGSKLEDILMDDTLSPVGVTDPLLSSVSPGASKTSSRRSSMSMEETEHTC
TEAD-YAP inh: TEAD-YAP interaction inhibition, primary screen, TEAD-YAP interaction inhibitor project, luminescence, HEK-TIYL cells; inhibition, % at 9.12 µM; AID 1259422, 2018; TEAD-Gal4/YAP UAS-luciferase luminescence; 640,000 compounds, 1.4% hits; in the data active = inhibition above about 32%;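 note: 0% = median of test compound wells and 100% = reference inhibitor wells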
MITF confirm: MITF inhibitors, retest of hits, confirmation, biochemical, AlphaScreen, triplicate | shares compounds with MITF primary | AlphaScreen MITF homodimerization, biotin/His-MITF beads | inhibition, % at 2.6 µM | 4,700 compounds, 16% hits | AID 1259372, 2018;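 active = inhibition above a cutoff derived from the DMSO control wells, cut at about 28% in these data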;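 note: 0% = MITF dimer wells with DMSO only; inhibitors lower the bead chemiluminescence by keeping MITF from dimerizing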
AlphaScreen DR: AlphaScreen optical interference compounds, dose response, counter-screen, biochemical, HTS. IC50, µM. 480 compounds, 6% hits. shares compounds with MITF primary. AlphaScreen optical interference counterscreen, cell-free; call rule not given here
AS interf ctr: AlphaScreen optical interference compounds, counter-screen for MITF inhibitor project, biochemical, triplicate | LysRS AlphaScreen counterscreen, signal interference | shares compounds with MITF primary | 4,700 compounds, 7.6% hits | inhibition, % at 2.6 µM;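 active = inhibition above a cutoff derived from the DMSO control wells, cut at about 30% in these data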
* hit, by the source's call. Hits are enriched below; roughly 3.5% of the tested compounds scored in any of these assays.

C=CC1=C(C)c2cc3[n-]c(cc4nc(cc5[n-]c(cc1n2)c(C)c5CCC(=O)O)C(CCC(=O)O)=C4C)c(C)c3C=C.[Zn+2] was read as FBW7 activator -0.3, GPR151 ag -0.7 and MITF primary 25.8.
For CCC1CN(CC(=O)NC2C3CC4CC(C3)CC2C4)Cc2cc(OC)ccc2O1 (stereo not drawn) the results were FBW7 activator 0.1, GPR151 ag 1.4, MITF primary 59.8*, TEAD-YAP inh -4.5, MITF confirm -1.1 and AS interf ctr 6.3.
Cc1ccc(-n2c(=S)sc3c(=O)n(-c4ccccc4C)c(SCC4OCCO4)nc32)c(C)c1 was read as FBW7 activator 0.0, GPR151 ag 0.3, MITF primary -1.4 and TEAD-YAP inh 11.5.
Screening O=C(NNC(=S)NC1CCCCC1)C(=O)NNC(=S)NC1CCCCC1 returned FBW7 activator -0.5, GPR151 ag -0.5, MITF primary 62.2*, TEAD-YAP inh -2.0, MITF confirm 7.9 and AS interf ctr -11.4.
`CN(Cc1ccccc1)C(=O)COc1ccc2ccccc2c1` gave FBW7 activator 0.8, GPR151 ag 0.4, MITF primary 20.4 and TEAD-YAP inh -44.9.
Screening COCCCNCCOCCOc1c(C)cc(C)cc1Cl returned FBW7 activator 0.0, GPR151 ag -1.9, MITF primary 51.9*, TEAD-YAP inh 5.0, MITF confirm 5.1 and AS interf ctr 11.4.
For CC(C)(C)n1ncc2c(=O)n(Cc3cccc(F)c3)cnc21 the results were FBW7 activator 0.1, GPR151 ag 0.6, MITF primary 54.5*, TEAD-YAP inh 6.8, MITF confirm 13.8 and AS interf ctr 18.1.
c1coc(CN2CCC(N3CCOCC3)CC2)c1 was read as FBW7 activator 0.6, GPR151 ag 0.6, MITF primary 60.3*, TEAD-YAP inh 12.0, MITF confirm 12.7 and AS interf ctr 16.4.
CC1CN(CCOc2ccc(F)cc2)CC(C)O1 (stereo not drawn) was read as FBW7 activator 0.2, GPR151 ag 2.2, MITF primary 52.9*, TEAD-YAP inh -5.6, MITF confirm -0.4 and AS interf ctr -3.9.
Cc1cccc(OCc2nnc(NC(=O)C34CC5CC(CC(C5)C3)C4)s2)c1 was read as FBW7 activator 0.0, GPR151 ag 0.2, MITF primary 6.3 and TEAD-YAP inh 4.0.
CC1(C)CC(=O)c2cn(-c3ccc(Cl)cc3)c(=N)c(C#N)c2C1 was read as FBW7 activator 0.0, GPR151 ag 0.6, MITF primary 54.8*, TEAD-YAP inh -8.4, MITF confirm 0.7 and AS interf ctr 0.4.
`c1ccc(-c2cc(N3CCOCC3)nc(-c3ccccn3)n2)cc1` gave FBW7 activator -0.2, GPR151 ag 3.3, MITF primary 76.9*, TEAD-YAP inh 17.8, MITF confirm 12.0 and AS interf ctr 11.1.
For Cc1cccc(C(=O)Nc2sccc2C#N)c1 the results were FBW7 activator 0.1, GPR151 ag -0.8, MITF primary -10.5 and TEAD-YAP inh -21.8.
`O=c1oc(-c2ccccc2Cl)nc2c1cnn2-c1ccccc1` gave FBW7 activator 0.0, GPR151 ag -0.2, MITF primary -7.0 and TEAD-YAP inh 9.5.
Screening Cc1ccc2nc(CN(C)Cc3nccs3)nc(N)c2c1 returned FBW7 activator -0.2, GPR151 ag 1.0, MITF primary 65.3*, TEAD-YAP inh -24.9, MITF confirm 39.6* and AS interf ctr 100.2*.
For COc1ccc(C(=O)C2CCCN(Cc3ccc(N4CCNC4=O)cc3)C2)cc1OC (stereo not drawn) the results were FBW7 activator 0.0, GPR151 ag 0.3, MITF primary 14.8 and TEAD-YAP inh -4.1.
For COc1ccccc1N1CCN(C(=O)CSc2nc3ccccc3c(=O)n2NC(=O)c2ccccc2)CC1 the results were FBW7 activator 0.1, GPR151 ag 0.5, MITF primary 75.2*, TEAD-YAP inh -5.7, MITF confirm 6.7 and AS interf ctr 13.2.
Screening CCOc1ccc(CN2CCN(Cc3cccc(OC)c3OC)CC2)cc1 returned FBW7 activator 0.5, GPR151 ag -1.3, MITF primary 78.7*, TEAD-YAP inh -2.6, MITF confirm -3.4 and AS interf ctr 2.9.
Screening COCCCNC(=O)CN(c1cc(Cl)ccc1C)S(C)(=O)=O returned FBW7 activator 0.1, GPR151 ag -0.8, MITF primary 6.7 and TEAD-YAP inh -5.8.
`CCOc1ccc2nc(N3CCN(C(=O)C(C)C)CC3)sc2c1` gave FBW7 activator 0.0, GPR151 ag 1.0, MITF primary 12.8 and TEAD-YAP inh -11.2.
`COc1ccc(CN2CCN(C3CCN(C(C)C)CC3)C(CCO)C2)c(OC)c1` (stereo not drawn) gave FBW7 activator -0.1, GPR151 ag 0.6, MITF primary -7.0 and TEAD-YAP inh -3.4.
`CCN1CCN(CCCOc2cccc(Oc3ccccc3)c2)CC1` gave FBW7 activator -0.6, GPR151 ag -0.7, MITF primary 69.2*, TEAD-YAP inh -6.2, MITF confirm 6.7 and AS interf ctr 16.2.
Screening Brc1cccc(OCCCCn2cncn2)c1 returned FBW7 activator -0.4, GPR151 ag -0.9, MITF primary 62.3*, TEAD-YAP inh -3.4, MITF confirm 8.6 and AS interf ctr 13.2.
For Cc1cc(CN2CCC(Oc3ccc(C(=O)NCc4ccncc4)cc3)CC2)oc1C the results were FBW7 activator -0.1, GPR151 ag -0.4, MITF primary -12.7 and TEAD-YAP inh 32.6*.
For Cc1cccc(CCNC(=O)CN(C)S(=O)(=O)c2cnc[nH]2)c1 the results were FBW7 activator 0.0, GPR151 ag 0.4, MITF primary 75.5*, TEAD-YAP inh -1.1, MITF confirm 9.9 and AS interf ctr 19.8.
O=C1OC(c2cccc([N+](=O)[O-])c2)=N/C1=C\c1ccc(OCc2ccccc2)cc1 was read as FBW7 activator 0.1, GPR151 ag -0.2, MITF primary 64.5*, TEAD-YAP inh 13.7, MITF confirm 36.8* and AS interf ctr 16.4.
`COc1cccc(C2CC(=O)Nc3cc(C)c(C)cc32)c1OC` (stereo not drawn) gave FBW7 activator -0.1, GPR151 ag 3.1, MITF primary 0.3 and TEAD-YAP inh 10.4.
Screening CCOC(=O)/C(Br)=N\Nc1ccc(C)cc1 returned FBW7 activator -0.1, GPR151 ag 0.2, MITF primary 83.9*, TEAD-YAP inh -1.5, MITF confirm 19.4 and AS interf ctr 17.5.
`COc1ccccc1CN1CCC(N2CCCCC2)CC1` gave FBW7 activator 0.8, GPR151 ag -0.9, MITF primary 70.5*, TEAD-YAP inh 3.4, MITF confirm 3.0 and AS interf ctr 21.4.

Screening data as filed in PubChem.
